Laboratory results taken from PubChem BioAssay (NCI).
The panel holds about 83,000 compounds, 20% with a hit somewhere; the sample as a whole holds those more often.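 Compound tested at a single concentration for 48 hours in 96-well plates; a percent growth value below 10 was scored as active.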 Unmarked numbers belong to inactive results. Active and inactive are the calls of the source.

Key:
Assay in all cases: NCI-60 one-dose screen, 48 h (100 = growth as untreated, 0 = no growth, -100 = all killed)
Conditions in all cases: 10 µM
[1] = tested on: HCT-15 colon
[2] = tested on: HT29 colon
[3] = tested on: SNB-75 CNS
[4] = tested on: SNB-19 CNS
[5] = tested on: U251 CNS
[6] = tested on: PC-3 prostate
[7] = tested on: SK-MEL-5 melanoma
[8] = tested on: UACC-62 melanoma
[9] = tested on: LOX IMVI melanoma
[10] = tested on: SK-MEL-28 melanoma
[11] = tested on: SK-MEL-2 melanoma
[12] = tested on: SN12C renal
[13] = tested on: UO-31 renal
[14] = tested on: TK-10 renal
[15] = tested on: ACHN renal
[16] = tested on: CAKI-1 renal
[17] = tested on: A498 renal
[18] = tested on: CCRF-CEM leukemia
[19] = tested on: MOLT-4 leukemia

| Structure (SMILES) | growth [1] | growth [2] | growth [3] | growth [4] | growth [5] | growth [6] | growth [7] | growth [8] | growth [9] | growth [10] | growth [11] | growth [12] | growth [13] | growth [14] | growth [15] | growth [16] | growth [17] | growth [18] [%] | growth [19] |
| --- | --- | --- | --- | --- | --- | --- | --- | --- | --- | --- | --- | --- | --- | --- | --- | --- | --- | --- | --- |
| CCCCCCCCCCCCCCCCn1cc[n+](C)c1 | 9.85% (active) | -100% (active) | -98.6% (active) | -75.9% (active) | -70% (active) | -69.7% (active) | -95.2% (active) | -94.6% (active) | -50.4% (active) | -86.2% (active) | -64.5% (active) | -94.6% (active) | -85.9% (active) | -80.4% (active) | -0.6% (active) | -83.5% (active) | -65.3% (active) | 33.6 | 17.2% |
| Cc1cc(OI)c(C(C)C)cc1-c1cc(C(C)C)c(OI)cc1C | 105% | 101% | 107% | 104% | 103% | 98.6% | 103% | 98.7% | 93.4% | 103% | 80.7% | 101% | 83.5% | 97.3% | 96% | 95.1% | 85.4% | 98.3 | 86.8% |
| Fc1ccc(-c2cc(C(Cl)Cl)no2)cc1 | 96.9% | 114% | 72.4% | 94.7% | 108% | 93% | 94.3% | 92.8% | 101% | 109% | 116% | 97.6% | 78.7% | 131% | 102% | 84.9% | 99.3% | 93.1 | 108% |
| CCc1nn2c(-c3cc(OC)c(OC)c(OC)c3)c(-c3cc(OC)c(OC)c(OC)c3)nc2s1 | 77.9% | 69.6% | -25.6% (active) | 61.9% | 58.1% | 82.9% | 89.7% | 63.1% | 85.1% | 85.8% | 44.5% | 85.9% | 81.7% | 73% | 74% | 71.4% | 88.6% | 80.8 | 95.9% |
| C[N+]1(CC2CO2)CCCCCC1 (centres undefined) | 94.9% | 112% | 92.9% | 104% | 107% | 102% | 98.1% | 102% | 105% | 104% | 118% | 102% | 93.4% | 114% | 101% | 100% | 87.8% | 109 | 112% |
| COc1cc(-c2cc(-c3ccc(C)cc3)nc3nc(N)[nH]c(=O)c23)ccc1Oc1ccnc2cc(Cl)ccc12 | 88.7% | 84.6% | 67.5% | 74.3% | 81% | 70.5% | 84% | 86.9% | 86.3% | 88.3% | 93% | 74.2% | 56.3% | 120% | 93.4% | 83.2% | 73.4% | 40.6 | 49.1% |
| CS(=O)(=O)Nc1ccc(OCc2nnc(-c3ccc(Cl)cc3)o2)c(F)c1 | 88% | 105% | 82.7% | 93.5% | 99% | 91% | 92.3% | 83.7% | 82.9% | 102% | 112% | 88.1% | 74.1% | 111% | 86% | 91.3% | 62.5% | 97.5 | 81% |
| COc1cc2c3c(cccc3c1)C(=O)N(CCN1CCCC1)C2=O | 20.1% | 0.567% (active) | 23.5% | 31.7% | 25.9% | 14.3% | -33.3% (active) | -34% (active) | -2.23% (active) | 19.1% | -8.39% (active) | 29.7% | -3.17% (active) | -6.26% (active) | 7.6% (active) | 14.2% | -22.1% (active) | 18.9 | 4.5% (active) |
| COc1ccc(-c2nc(NC(=O)CS(=O)(=O)c3ccc(F)cc3)sc2C)cc1 | 18.7% | 4.71% (active) | 79.6% | 86.8% | 47.8% | 44.1% | 35.9% | 74.9% | 51.6% | 88.5% | 72.7% | 55.5% | 26.8% | 98.4% | 73.5% | 51.8% | 93.6% | 21.2 | 35.5% |
| COc1ccccc1S(=O)(=O)Nc1ccc2c(c1)CN(C)C(=O)N2 | 40.8% | 22.8% | 17.5% | 54.1% | 50% | 35.3% | 40.5% | 29.3% | 29.1% | 48.9% | 47.6% | 53.2% | 10.2% | 17.3% | 34.7% | 21.2% | -2.92% (active) | 48.9 | 38.4% |
| CCCCCCCCCCCC(c1ccccc1)N(C)C (centres undefined) | 95.6% | 86.3% | 89.5% | 95.1% | 95.6% | 78.1% | 97% | 94.9% | 92.7% | 99% | 116% | 90.7% | 68.9% | 134% | 92.5% | 93.2% | 71.2% | 69.1 | 82.1% |
